# Source: PubChem BioAssay AID686978 (National Center for Advancing Translational Sciences (NCATS), 2013)
# Among all 420,000 compounds or so, about 64,000 (15%) were called active. About 27% were inconclusive and are not listed. The call rests on the fitted dose curve; in most records, active means well fitted inhibition curve with a large enough effect; inconclusive means small, poorly fitted or top-dose-only effect; inactive means flat fitted curve, though single readings scatter. These entries were drawn from the full list.
# Assay: qHTS for Inhibitors of human tyrosyl-DNA phosphodiesterase 1 (TDP1): qHTS in cells in absence of CPT; further: nearly all actives have a fitted effect of over 55% in size
# Conditions: DT40 Tdp1-/- hTDP1 cells, no CPT, ATP luminescence, 48 h; activity change, negative = growth inhibition: at 46.2 µM (top of the series)
# In short: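 Chicken DT40 Tdp1-/- cells complemented with human TDP1, screened without camptothecin (DMSO vehicle only), 400 cells/well. Compounds pin-transferred, cells incubated at 37 °C for at least 48 hr. Growth read as ATP-dependent luminescence (CellTiter-Glo, 30 min at RT).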
# On the % scale 0 is the no-effect control and ±100 the full control effect; potency means the concentration at half of the fitted maximal effect.
Structure (SMILES),"activity change, negative = growth inhibition",Potency
Cc1ccc(Nc2c(O)nc[nH]c2=O)cc1C,-1.29% (inactive),–
Cc1cc(C(=O)NCCc2ccc(Cl)cc2)c(C)o1,-17.5% (inactive),–
CCOC(=O)Cn1c(-c2cccnc2Cl)nc2ccccc21,0.732% (inactive),–
Cc1oc(-c2ccccc2F)nc1CS(=O)(=O)CC(=O)NCCCN(C)C1CCCCC1,-9.36% (inactive),–
CCCCCCn1c(=O)n2n(c1=O)C[C@]1(OC(=O)NCc3ccc(OC)c(OC)c3)CN(S(=O)(=O)c3ccc(C)cc3)C[C@]1(O)C2,–,20.6 µM (active)
COc1ccc(S(=O)(=O)NCc2cccn2Cc2cccc(C)c2)cc1,-0.409% (inactive),–
CCn1ccnc1CN(C)C(=O)c1ccc2nc(Cc3ccc(OC)cc3)oc2c1,-4.12% (inactive),–
CCOc1ccc(C2C(C#N)=C(N)N(N(C)C)C3=C2C(=O)CCC3)cc1 (centres undefined),5.03% (inactive),–
CCn1cc(CN2CCC(n3nccc3NC(=O)CCCc3ccccc3)CC2)c(C)n1,6.6% (inactive),–
CCC(=O)Nc1ccc(C(=O)Nc2cccc(OC)c2)cc1,-22.8% (inactive),–
Cc1ccc(CNS(=O)(=O)c2ccc3c(c2)N(C)CCO3)cc1,-25.3% (inactive),–
CCOC(=O)Cc1cc(=O)[nH]c(/N=C(\N)Nc2ccc(OC)cc2)n1,-6.58% (inactive),–
CN(C)C(=O)Cn1c(=O)n(S(=O)(=O)c2ccccc2)c2ccccc21,1.81% (inactive),–
COC(=O)C1=C(Nc2ccc(OC)cc2)C=C(C)C(C(=O)OC)C1c1ccc(C)cc1 (centres undefined),–,16.4 µM (active)
CCOC(=O)C1C(=O)NC(N2CCN(c3ccccc3)CC2)=NC1c1ccco1 (centres undefined),-19.7% (inactive),–
Nc1c(C(=O)OCC(=O)Nc2ccc(OC(F)F)cc2)[nH]c(=O)[nH]c1=O,2.04% (inactive),–
O=C(NCC1CC1)c1onc(CSc2ccccc2)c1C(=O)NCC1CC1,–,20.6 µM (active)
O=C(NCc1cccnc1)Nc1cccc(NC(=O)NCc2cccnc2)c1F,12.9% (inactive),–
O=C(Nc1ccc2c(c1)OCCO2)c1ccoc1,-33.9% (inactive),–
Cc1cccc(-n2c(C)cc(/C=N\NC(=O)c3cccs3)c2C)c1,–,16.4 µM (active)
O=Cc1ccc(OCc2cn3ccccc3n2)cc1,-22.8% (inactive),–
Cc1csc2nc(COC(=O)c3ccccc3NC(=O)c3ccccc3Cl)cc(=O)n12,–,11.6 µM (active)
CCCN(CCC)C(=O)C1c2ccccc2Oc2ccccc21,–,25.9 µM (active)

Structure (SMILES),"activity change, negative = growth inhibition",Potency
Cn1cc(CCC(=O)N2CCCC(C(=O)c3ccc(C(C)(C)C)cc3)C2)cn1 (centres undefined),–,20.6 µM (active)
CCN(c1ccc2c(c1)OCO2)S(=O)(=O)c1cc(Br)cc2c1N(C(=O)C1CC1)CC2,–,25.9 µM (active)
CCCc1ccc(C(=O)[C@@H]2[C@@H](C(C)=O)N3c4ccc(F)cc4C=C[C@@H]3[C@@]23C(=O)Nc2ccccc23)cc1,–,18.4 µM (active)
Cc1ccc(-c2noc(-c3nnn(-c4cccc(C(F)(F)F)c4)c3N)n2)cc1,4.08% (inactive),–
CCC(=O)Nc1cc(C(F)(F)F)ccc1N1CCCC1,-2.98% (inactive),–
O=C(c1cc2ccccc2o1)N1CCN(c2cccc(C(F)(F)F)c2)CC1,-21.2% (inactive),–
O=C(NNS(=O)(=O)c1ccc(Cl)cc1)C1CCN(Cc2ccccc2)CC1,-15.1% (inactive),–
CCCCN(C(=O)/C=C/c1ccco1)c1c(N)n(CC(C)C)c(=O)[nH]c1=O,-3.29% (inactive),–
CCN(CC)c1ccc(C(=O)Nn2c(C)nc3ccccc3c2=O)cc1,-17.2% (inactive),–
COCCn1c(=O)c(-c2cc(F)cc(F)c2)nc2cnc(N3CCNCC3)nc21,–,23.1 µM (active)
O=C(CSc1nc2cc3c(cc2c(=O)n1CCC1=CCCCC1)OCO3)NCc1ccco1,2.72% (inactive),–
Cn1c(N)c(C(=O)COC(=O)c2ccccc2NCc2ccco2)c(=O)n(C)c1=O,-17.3% (inactive),–
COc1ccccc1/C=C1\SC(=O)N(CCC(=O)N(C)C2CCS(=O)(=O)C2)C1=O (centres undefined),-17.3% (inactive),–
O=C(Nc1ncc2c(n1)-c1ccccc1OC2)c1ccc(Cl)cc1,-18.8% (inactive),–
COc1cccc(C(=O)Oc2cc(C)[nH]c(=O)c2[N+](=O)[O-])c1,-8.65% (inactive),–
CC(C)c1cc(C(=O)O)on1,8.31% (inactive),–
O=C(CSCc1ccc([N+](=O)[O-])cc1)Nc1cccc(C(=O)Nc2ccccc2C(=O)O)c1,-1.66% (inactive),–
CCc1nnc(NC(=O)CSc2nnc(COc3ccc(C#N)cc3)n2-c2ccccc2)s1,-9.91% (inactive),–
CC(C)NC(=O)C1(C)CCCCCN1C(=O)c1ccc(-c2ccccc2)cc1 (centres undefined),–,9.2 µM (active)
N#CC(C(N)=O)=C1CCC2(CC1)OCCCCO2,6.97% (inactive),–
O=C(CC1NCCNC1=O)Nc1ccc(Oc2ccccc2)cc1 (centres undefined),0.505% (inactive),–
CCOC(=O)[C@]12CCCC=C1N(Cc1cccc3ccccc13)C(=O)[C@H](CC(=O)NCC13CC4CC(CC(C4)C1)C3)C2,–,23.1 µM (active)
O=C(NC12CC3CC(CC(C3)C1)C2)N1CCCC(CO)C1 (centres undefined),-5.39% (inactive),–

Structure (SMILES),"activity change, negative = growth inhibition",Potency
CCOc1ccc(-c2nc(C)sc2CC(=O)O)cc1,-5.66% (inactive),–
Cc1cc(C(=O)Nc2nnc(C3CC3)s2)c(C)s1,14.9% (inactive),–
CC(C)(C)c1ccc(Oc2ccc(N)cc2)cc1,-18.1% (inactive),–
COc1ccc(CCNC(=O)COc2ccc3c(c2)OCO3)cc1,-8.14% (inactive),–
COc1ccc(-c2nc(SCC(=O)N3CCCC3)n[nH]2)cc1,-14.3% (inactive),–
CCN(CC)c1ccc(NC(=O)CN2CCN(c3ccccn3)CC2)cc1,4.15% (inactive),–
O=C(Cn1c(-c2ccccn2)nc2ccccc21)NCCN1CCOCC1,-13.9% (inactive),–
Cn1cc(CN2CCCCC2c2ccccn2)c(-c2ccc3c(c2)OCCO3)n1 (centres undefined),-11.7% (inactive),–
CC(=O)N1CCN(C(=O)Nc2cccc(C(F)(F)F)c2)CC1,-15.5% (inactive),–
CCn1cc(C(=O)N2CC=C(c3ccccc3)CC2)c(=O)c2ccc(C)nc21,-15.4% (inactive),–
CCNC(=O)c1cccc(NC(=O)C2CC(=O)N(CCc3ccccc3)C2)c1 (centres undefined),7.49% (inactive),–
CCCn1c(SCC(N)=O)nnc1C(C)C,-8.78% (inactive),–
COC(=O)COc1ccc(C2NC(=O)NC(C)=C2C(=O)NCc2ccccc2)cc1OC (centres undefined),7.11% (inactive),–
CCOC(=O)N1CCN(C(=O)COC(=O)c2cccc(S(C)(=O)=O)c2)CC1,-11.6% (inactive),–
O=C1/C(=C/c2ccc(F)cc2)SC(=S)N1NS(=O)(=O)c1ccccc1,-19.1% (inactive),–
COc1ccc(/C(C)=N\NC(=O)c2ccc(-c3ccccc3)cc2)c(F)c1,-7.22% (inactive),–
N/C(=N\OC(=O)CCc1ccccc1)c1ccc(Cl)cc1,-18.2% (inactive),–
CCOC(=O)N1CCN(C(=O)c2ccc(S(=O)(=O)c3ccc(C)cc3)c(NC(C)=O)c2)CC1,8.97% (inactive),–
O=C(O)CC1=C(Nc2ccccc2)C(=O)N(c2ccccc2)C1c1ccc(Cl)cc1 (centres undefined),-5.86% (inactive),–
N#C/C(=C\N1CCOCC1)S(=O)(=O)c1ccc(Cl)cc1,-7.62% (inactive),–
COc1ccc2c(CC(=O)OCC(=O)Nc3ccccc3[N+](=O)[O-])coc2c1,-18% (inactive),–
Cc1cccc(Oc2c([N+](=O)[O-])c(=O)n(C)c3ccccc23)c1,-20.7% (inactive),–
O=C(O)COc1nsnc1N1CCOCC1,-2.57% (inactive),–
